Assay results reported in PubChem BioAssay AID651820 (National Center for Advancing Translational Sciences (NCATS), 2012).
In all, about 340,000 compounds went through this assay and about 12,000 (3.5%) were called active. About 18% were inconclusive and are not listed. This excerpt belongs to a sample that is enriched for actives. Unmarked numbers belong to inactive results. The call rests on the fitted dose curve; in most records, active means well fitted inhibition curve with a large enough effect; inconclusive means small, poorly fitted or top-dose-only effect, or another doubt; inactive means no such curve, though single readings can be large or run the other way.

Test: qHTS Assay for Inhibitors of Hepatitis C Virus (HCV)
Settings: Huh7.5.1 HCVcc-Cre infection, luciferase reporter, 44 h; series mostly up to 41.8 µM; activity change, negative = inhibition: at the top concentration
Procedure, shortened: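 Luciferase read-out (15 sec integration) after a 15 min room-temperature substrate step quantifies HCVcc-Cre infection. Cells, 1,000 per well, had compound added 4 h post-plating, then virus at ~0.5 moi, and were cultured 44 h.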
On the % scale 0 is the no-effect control and ±100 the full control effect; potency means the concentration at half of the fitted maximal effect.

Compound	activity change, negative = inhibition	Potency
Oc1ccc(-c2nnc(Nc3ccccc3)c3ccccc23)cc1	4.1%	
CC(NC(=O)COC(=O)CCC(=O)c1ccc(Cl)cc1)c1ccccc1 (stereo not drawn)	-14.6%	
CCc1ccc(-c2nn(-c3ccccc3C)cc2C(=O)N2CCN(C3CCS(=O)(=O)C3)CC2)cc1 (stereo not drawn)	-0.968%	
O=C1COc2ccc(C(=O)COC(=O)c3ccccc3Cl)cc2N1	13.4%	
CC[C@]1(C(=O)OC)[C@H]2C(=O)N(Cc3ccccc3)C(=O)[C@H]2[C@H]2CN=C(SCc3ccccc3)N21	-13.1%	
CCCCNC(=O)CSc1nccn1Cc1ccccc1	12.3%	
CC(C)c1ccc2c(c1)c(SC(C)(C)C)c(CC(C)(C)C(=O)O)n2Cc1ccc(Cl)cc1		10 µM (active)
O=C(COC(=O)c1ccc(O)cc1O)c1ccc2c(c1)OCCO2	-6.11%	
O=C(CCNS(=O)(=O)c1ccccc1)NCCCc1ccccc1	-6.15%	
CC(C)CC[n+]1ccn(C2=C([O-])c3ccccc3C(=O)/C2=N\S(=O)(=O)c2ccccc2)c1		10 µM (active)
CC(C)(C)C(=O)Nc1ccc(C(=O)N/N=C/c2ccccc2OC(=O)c2ccc(Cl)cc2Cl)cc1		10 µM (active)
NC(=O)C1(Nc2ccc(-c3ccccc3)cc2)CCCC1	-9.54%	
CC(Nc1nc(N2CCN(CCO)CC2)nc2ccccc12)c1ccccc1 (stereo not drawn)	-16.3%	
Cc1ccc(C(=O)NCCNC(=O)c2cnccn2)cc1	4.04%	
Cc1cc(Cl)ccc1OCCCC(=O)NCc1ccncc1	-2.45%	
CCOc1ccc(-n2c(O)c(/C=N/Nc3nc(C)cc(C)n3)c3ccccc3c2=O)cc1		2.24 µM (active)
Cc1ccc(S(=O)(=O)N2CCN(C(=O)c3cc(S(=O)(=O)N4CCOCC4)ccc3F)CC2)cc1	-10.9%	
COc1cc(/C=N/NC(=O)c2cc(-c3ccccc3C)nc3ccccc23)cc(OC)c1O	-9.28%	
COc1cccc(/C=N/Nc2ccc(Cl)nn2)c1	-5.2%	
COc1ccc(C)cc1NC(=O)c1cc(-c2ccccc2)nc2c1cnn2C(C)C	-27.2%	
CC(=O)N1c2ccc(S(=O)(=O)N3CCCC(C(=O)NCc4ccc(Cl)cc4)C3)cc2CC1C (stereo not drawn)		5.62 µM (active)
O=C(COC(=O)c1cc(S(=O)(=O)N2CCOCC2)ccc1Cl)NCCc1ccccc1	5.53%	
S=c1[nH]c2ccccc2c2ccccc12		11.2 µM (active)
COC(=O)c1c(NC(=O)C2CC(C)=C(C)CC2C(=O)O)sc2c1CCCCC2 (stereo not drawn)	0.726%	

Compound	activity change, negative = inhibition	Potency
Cc1cc2oc(=O)cc(-c3ccccc3)c2c(C)c1-c1ccc(OC(F)(F)F)cc1	-14.5% [at 8.37 µM]	
O=C(COC(=O)c1ccc(O)cc1O)NNC(=O)c1cccs1	38.1%	
Cc1cnc(NC(=O)c2ccc(Cl)nc2)s1	12.2%	
COc1ccc(C(=O)C(C)OC(=O)c2cccc(S(=O)(=O)Nc3c(C)n(C)n(-c4ccccc4)c3=O)c2)cc1 (stereo not drawn)	16.1%	
COc1ccc(-c2c(C#Cc3ccccc3)c3ccccc3n2C)cc1	-1.44%	
O=C(NCCN1CCOCC1)c1cc(-c2cccs2)nc2ccccc12	12.8%	
CON(C)S(=O)(=O)c1ccc2c(c1)NC(=O)C1CCCN21 (stereo not drawn)		8.91 µM (active)
COC(=O)[C@]1(Cc2ccccc2)N[C@H](CN(C)S(=O)(=O)c2ccc(F)cc2)[C@@H]2C(=O)N(Cc3ccccc3)C(=O)[C@@H]21	-26.9%	
Cc1ccc(C(=O)OCC(=O)N2CCCCCC2)cc1S(=O)(=O)N1CCOCC1	12.3%	
CC(OC(=O)c1ccccc1NCCO)C(=O)Nc1ccnn1C(C)C (stereo not drawn)	-14.7%	
CCOC(=O)c1c(C)[nH]c2c1-c1ccccc1C(=O)C2=O		2.51 µM (active)
N=C1C(c2nc3ccccc3s2)=C(O)CN1NC(=O)c1ccc([N+](=O)[O-])cc1		11.2 µM (active)
COc1ccc(NC(=O)Nc2ccc3c(c2)C(=O)N([C@H](C)CO)C[C@H](C)[C@@H](CN(C)C(=O)Nc2ccc4c(c2)OCO4)O3)cc1	-11.7%	
CN(C)S(=O)(=O)c1ccc(C(=O)NCC(C)(C)N2CCOCC2)cc1	14.9%	
COc1ccc(C(=O)N(C)Cc2ccc(OC)c(OC)c2OC)cc1S(=O)(=O)N1CCOCC1	1.42%	
Cc1noc(C)c1S(=O)(=O)N1CCCC(C(=O)Nc2nccs2)C1 (stereo not drawn)	0.314%	
Cc1cc(NC(=O)c2cc3ccccc3o2)no1	0.981%	
CC(C)c1ccc(NC(=S)NNc2ccc(Cl)c(C(=O)O)c2)cc1	8.76%	
CSCCC(NS(=O)(=O)c1ccc(C)cc1)C(=O)N(C)CC(=O)Nc1ccccc1Br (stereo not drawn)	-5.06%	
CCS(=O)(=O)c1cc([N+](=O)[O-])c(Sc2ccccc2N)s1		7.08 µM (active)
CC(C)NC(=S)N1CCN(C(c2ccccc2)c2ccccc2)CC1	-7.24%	
CC(=NNC(=O)c1ccncc1)c1ccc(Cl)c(Cl)c1	-8.61%	
COc1ccc(C(=O)NC2CC(C)(C)Cc3c2cnn3-c2ccccc2C)o1 (stereo not drawn)	-12%	
CN(C)CCOc1ccc(Cl)cc1C(C)(C)C	2.11%	
